Source: PubChem BioAssay (NCI)
This is part of a sample that, as a whole, favours compounds with a hit. Of some 83,000 tested, about 20% had one in any assay.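 A percent growth of 40 corresponds to 60% growth inhibition; 0 means no net growth; -100 means all cells died. Active threshold: below 10.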

Key:
Test in all cases: NCI-60 one-dose screen, 48 h (100 = growth as untreated, 0 = no growth, -100 = all killed)
K-562 leukemia = settings: 10 µM unless noted
MALME-3M melanoma = settings: 10 µM unless noted
MDA-MB-231 breast = settings: 10 µM unless noted
RXF 393 renal = settings: 10 µM unless noted
SF-268 CNS = settings: 10 µM unless noted
SF-295 CNS = settings: 10 µM unless noted
SF-539 CNS = settings: 10 µM unless noted
UACC-257 melanoma = settings: 10 µM unless noted
M14 melanoma = settings: 10 µM unless noted
HCT-15 colon = settings: 10 µM unless noted
HT29 colon = settings: 10 µM unless noted
SNB-75 CNS = settings: 10 µM unless noted
SNB-19 CNS = settings: 10 µM unless noted
U251 CNS = settings: 10 µM unless noted
PC-3 prostate = settings: 10 µM unless noted
SK-MEL-5 melanoma = settings: 10 µM unless noted
UACC-62 melanoma = settings: 10 µM unless noted
LOX IMVI melanoma = settings: 10 µM
SK-MEL-28 melanoma = settings: 10 µM unless noted
DU-145 prostate = settings: 10 µM unless noted

Measured: growth

O=C(c1cccc(C(=O)c2ccc3c4c(cccc24)C(=O)N(c2ccccc2)C3=O)c1)c1ccc2c3c(cccc13)C(=O)N(c1ccccc1)C2=O
inactive: K-562 leukemia 89.8% | MALME-3M melanoma 101% | MDA-MB-231 breast 91.1% | RXF 393 renal 102% | SF-268 CNS 97.2% | SF-295 CNS 103% | SF-539 CNS 98.7% | UACC-257 melanoma 92% | M14 melanoma 99.2% | HCT-15 colon 101% | HT29 colon 106% | SNB-75 CNS 93.4% | SNB-19 CNS 111% | U251 CNS 89.3% | PC-3 prostate 82.3% | SK-MEL-5 melanoma 84.4% | UACC-62 melanoma 84.7% | LOX IMVI melanoma 91.2% | SK-MEL-28 melanoma 109%

CCOC(=O)/C(C#N)=C\c1c[nH]c2ccccc12
inactive: DU-145 prostate 111% | MALME-3M melanoma 116% | MDA-MB-231 breast 80.9% | SF-268 CNS 101% | SF-295 CNS 107% | SF-539 CNS 103% | UACC-257 melanoma 105% | M14 melanoma 97.1% | HCT-15 colon 93.8% | HT29 colon 105% | SNB-75 CNS 85.9% | SNB-19 CNS 97.6% | PC-3 prostate 99.1% | SK-MEL-5 melanoma 106% | UACC-62 melanoma 85.2% | LOX IMVI melanoma 93.2% | SK-MEL-28 melanoma 206%

CC(=O)C1C(=O)C(=O)N(c2ccc(Cl)c(Cl)c2)C1=O (stereo not drawn)
inactive: K-562 leukemia 108% | MALME-3M melanoma 92.4% | MDA-MB-231 breast 101% | RXF 393 renal 110% | SF-268 CNS 99.8% | SF-295 CNS 96.7% | SF-539 CNS 99.5% | UACC-257 melanoma 109% | M14 melanoma 93.7% | HCT-15 colon 93.8% | HT29 colon 107% | SNB-75 CNS 78.3% | SNB-19 CNS 107% | PC-3 prostate 96.9% | SK-MEL-5 melanoma 107% | UACC-62 melanoma 101% | LOX IMVI melanoma 94.4% | SK-MEL-28 melanoma 103%

CCOc1ccc2c(c1)c(C)cc(C)[n+]2CC
inactive: K-562 leukemia 47.2% | MALME-3M melanoma 101% | MDA-MB-231 breast 91.3% | RXF 393 renal 96.3% | SF-268 CNS 95.2% | SF-295 CNS 54.3% | SF-539 CNS 88.7% | UACC-257 melanoma 76% | M14 melanoma 102% | HCT-15 colon 112% | HT29 colon 81.8% | SNB-75 CNS 71.2% | SNB-19 CNS 64.8% | U251 CNS 45.7% | PC-3 prostate 48.7% | SK-MEL-5 melanoma 78.3% | UACC-62 melanoma 92.8% | LOX IMVI melanoma 73.8% | SK-MEL-28 melanoma 102%
